Results filed as inconclusive are left out. Entries that show only a call come without a potency. Unmarked numbers belong to inactive results. The source made the active and inactive calls. Calls follow the shape of the dose curve; as a rule, active = well fitted inhibition curve with a large enough effect; inconclusive = small, poorly fitted or top-dose-only effect; inactive = flat fitted curve, though single readings scatter.
Legend:
[1] = qHTS profiling for inhibitors of Plasmodium falciparum proliferation (AID 504749); also: nearly all actives have a fitted effect of over 60% in size; settings: P. falciparum in erythrocytes, SYBR Green DNA, 72 h
Procedure, shortened: (§1)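 Quantitative HTS: compounds pinned into medium, infected erythrocytes added (0.3% parasitemia, 2.5% hematocrit), 72 h culture at 37 C under 5% CO2. Saponin/Triton lysis with SYBR Green I, overnight RT, then fluorescence read.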

[2] = tested on: 3D7; experiment: as above; settings: P. falciparum in erythrocytes, SYBR Green DNA, 72 h; series mostly up to 28.7 µM
Procedure, shortened: as §1

[3] = tested on: 7G8; experiment: as above; settings: P. falciparum in erythrocytes, SYBR Green DNA, 72 h; series mostly up to 28.7 µM
Procedure, shortened: as §1

[4] = tested on: AA1029; experiment: as above; settings: P. falciparum in erythrocytes, SYBR Green DNA, 72 h; series mostly up to 28.7 µM
Procedure, shortened: as §1

[5] = tested on: AS120; experiment: as above; settings: P. falciparum in erythrocytes, SYBR Green DNA, 72 h; series mostly up to 28.7 µM
Procedure, shortened: as §1

[6] = tested on: ATS189; experiment: as above; settings: P. falciparum in erythrocytes, SYBR Green DNA, 72 h; series mostly up to 28.7 µM
Procedure, shortened: as §1

[7] = tested on: ATS95; experiment: as above; settings: P. falciparum in erythrocytes, SYBR Green DNA, 72 h; series mostly up to 28.7 µM
Procedure, shortened: as §1

[8] = tested on: C2A; experiment: as above; settings: P. falciparum in erythrocytes, SYBR Green DNA, 72 h; series mostly up to 28.7 µM
Procedure, shortened: as §1

[9] = tested on: CP185; experiment: as above; settings: P. falciparum in erythrocytes, SYBR Green DNA, 72 h; series mostly up to 28.7 µM
Procedure, shortened: as §1

[10] = tested on: CP191; experiment: as above; settings: P. falciparum in erythrocytes, SYBR Green DNA, 72 h; series mostly up to 28.7 µM
Procedure, shortened: as §1

[11] = tested on: CP192; experiment: as above; settings: P. falciparum in erythrocytes, SYBR Green DNA, 72 h; series mostly up to 28.7 µM
Procedure, shortened: as §1

[12] = tested on: CP194; experiment: as above; settings: P. falciparum in erythrocytes, SYBR Green DNA, 72 h; series mostly up to 28.7 µM
Procedure, shortened: as §1

[13] = tested on: CP201; experiment: as above; settings: P. falciparum in erythrocytes, SYBR Green DNA, 72 h; series mostly up to 28.7 µM
Procedure, shortened: as §1

[14] = tested on: CP203; experiment: as above; settings: P. falciparum in erythrocytes, SYBR Green DNA, 72 h; series mostly up to 28.7 µM
Procedure, shortened: as §1

[15] = tested on: CP211; experiment: as above; settings: P. falciparum in erythrocytes, SYBR Green DNA, 72 h; series mostly up to 28.7 µM
Procedure, shortened: as §1

[16] = tested on: CP215; experiment: as above; settings: P. falciparum in erythrocytes, SYBR Green DNA, 72 h; series mostly up to 28.7 µM
Procedure, shortened: as §1

[17] = tested on: CP217; experiment: as above; settings: P. falciparum in erythrocytes, SYBR Green DNA, 72 h; series mostly up to 28.7 µM
Procedure, shortened: as §1

[18] = at 28.7 µM (top of the series), parasite line A
[19] = at 28.7 µM (top of the series), parasite line B
[20] = at 12.8 µM (top of the series), parasite line A
[21] = at 12.8 µM (top of the series), parasite line B
Potency is read from the fitted curve at half-maximal effect.

SMILES: CCc1oc2ccccc2c1C(=O)c1cc(I)c(O)c(I)c1
- activity, negative = inhibition [1, 18]: -1.64%
- activity, negative = inhibition [1, 19]: -5.21%
- Potency [2]: inactive
- Potency [3]: inactive
- Potency [4]: inactive
- Potency [5]: inactive
- Potency [6]: inactive
- Potency [7]: inactive
- Potency [8]: inactive
- Potency [9]: inactive
- Potency [10]: inactive
- Potency [11]: inactive
- Potency [12]: inactive
- Potency [13]: inactive
- Potency [14]: inactive
- Potency [15]: inactive
- Potency [16]: inactive
- Potency [17]: inactive

SMILES: COc1cc(C(=O)N2CCCCCCC2)cc(OC)c1OC
- activity, negative = inhibition [1, 18]: 22.3%
- activity, negative = inhibition [1, 19]: 22.7%
- Potency [2]: inactive
- Potency [3]: inactive
- Potency [4]: inactive
- Potency [5]: inactive
- Potency [6]: inactive
- Potency [7]: inactive
- Potency [8]: inactive
- Potency [9]: inactive
- Potency [10]: inactive
- Potency [11]: inactive
- Potency [12]: inactive
- Potency [13]: inactive
- Potency [14]: inactive
- Potency [15]: inactive
- Potency [16]: inactive
- Potency [17]: inactive

SMILES: Cc1c(-c2ccccc2)oc2c(C(=O)OCCN3CCCCC3)cccc2c1=O
- activity, negative = inhibition [1, 20]: 0.972%
- activity, negative = inhibition [1, 21]: 6.11%
- Potency [2]: inactive
- Potency [3]: inactive
- Potency [4]: inactive
- Potency [5]: inactive
- Potency [6]: inactive
- Potency [7]: inactive
- Potency [8]: inactive
- Potency [9]: inactive
- Potency [10]: inactive
- Potency [11]: inactive
- Potency [12]: inactive
- Potency [13]: inactive
- Potency [14]: inactive
- Potency [15]: inactive
- Potency [16]: inactive
- Potency [17]: inactive

SMILES: CC(=O)Nc1ccc(S(=O)(=O)Nc2ccc([N+](=O)[O-])cc2)cc1
- activity, negative = inhibition [1, 18]: -0.674%
- activity, negative = inhibition [1, 19]: 0.755%
- Potency [2]: inactive
- Potency [3]: inactive
- Potency [4]: inactive
- Potency [5]: inactive
- Potency [6]: inactive
- Potency [7]: inactive
- Potency [8]: inactive
- Potency [9]: inactive
- Potency [10]: inactive
- Potency [11]: inactive
- Potency [12]: inactive
- Potency [13]: inactive
- Potency [14]: inactive
- Potency [15]: inactive
- Potency [16]: inactive
- Potency [17]: inactive

SMILES: COc1ccc(-c2cc(C(F)F)nn2-c2ccc(S(N)(=O)=O)cc2)cc1F
- activity, negative = inhibition [1, 18]: 1.08%
- activity, negative = inhibition [1, 19]: -0.185%
- Potency [2]: inactive
- Potency [3]: inactive
- Potency [4]: inactive
- Potency [5]: inactive
- Potency [6]: inactive
- Potency [7]: inactive
- Potency [8]: inactive
- Potency [9]: inactive
- Potency [10]: inactive
- Potency [11]: inactive
- Potency [12]: inactive
- Potency [13]: inactive
- Potency [14]: inactive
- Potency [15]: inactive
- Potency [16]: inactive
- Potency [17]: inactive

SMILES: CCCN(CCC)S(=O)(=O)c1ccc(C(=O)O)cc1
- activity, negative = inhibition [1, 18]: 12.1%
- activity, negative = inhibition [1, 19]: 6%
- Potency [2]: inactive
- Potency [3]: inactive
- Potency [4]: inactive
- Potency [5]: inactive
- Potency [6]: inactive
- Potency [7]: inactive
- Potency [8]: inactive
- Potency [9]: inactive
- Potency [10]: inactive
- Potency [11]: inactive
- Potency [12]: inactive
- Potency [13]: inactive
- Potency [14]: inactive
- Potency [15]: inactive
- Potency [16]: inactive
- Potency [17]: inactive

SMILES: NCCNC(=O)c1ccc(Cl)cn1
- activity, negative = inhibition [1, 18]: -3.24%
- activity, negative = inhibition [1, 19]: -5.67%
- Potency [2]: inactive
- Potency [3]: inactive
- Potency [4]: inactive
- Potency [5]: inactive
- Potency [6]: inactive
- Potency [7]: inactive
- Potency [8]: inactive
- Potency [9]: inactive
- Potency [10]: inactive
- Potency [11]: inactive
- Potency [12]: inactive
- Potency [13]: inactive
- Potency [14]: inactive
- Potency [15]: inactive
- Potency [16]: inactive
- Potency [17]: inactive

SMILES: CC(C)Cc1ccc(CC(=O)O)cc1
- activity, negative = inhibition [1, 18]: 5.78%
- activity, negative = inhibition [1, 19]: 6.05%
- Potency [2]: inactive
- Potency [3]: inactive
- Potency [4]: inactive
- Potency [5]: inactive
- Potency [6]: inactive
- Potency [7]: inactive
- Potency [8]: inactive
- Potency [9]: inactive
- Potency [10]: inactive
- Potency [11]: inactive
- Potency [12]: inactive
- Potency [13]: inactive
- Potency [14]: inactive
- Potency [15]: inactive
- Potency [16]: inactive
- Potency [17]: inactive

SMILES: CCN(CC)CCNC(=O)c1cc(Br)c(N)cc1OC
- activity, negative = inhibition [1, 18]: 1.38%
- activity, negative = inhibition [1, 19]: 3.74%
- Potency [2]: inactive
- Potency [3]: inactive
- Potency [4]: inactive
- Potency [5]: inactive
- Potency [6]: inactive
- Potency [7]: inactive
- Potency [8]: inactive
- Potency [9]: inactive
- Potency [10]: inactive
- Potency [11]: inactive
- Potency [12]: inactive
- Potency [13]: inactive
- Potency [14]: inactive
- Potency [15]: inactive
- Potency [16]: inactive
- Potency [17]: inactive

SMILES: CCOC(=O)c1c(N)sc2c1CCN(Cc1ccccc1)C2
- Potency ([1]; parasite line A): 10 µM (active)
- Potency ([1]; parasite line B): 5.01 µM (active)
- Potency [2]: 11.2 µM (active)
- Potency [3]: 6.31 µM (active)
- Potency [4]: 5.01 µM (active)
- Potency [5]: 8.91 µM (active)
- Potency [6]: 7.94 µM (active)
- Potency [7]: 8.91 µM (active)
- Potency [8]: 11.2 µM (active)
- Potency [9]: 5.01 µM (active)
- Potency [10]: 5.01 µM (active)
- Potency [11]: 5.36 µM (active)
- Potency [12]: 7.57 µM (active)
- Potency [13]: 6.75 µM (active)
- Potency [14]: 4.26 µM (active)
- Potency [15]: 6.75 µM (active)
- Potency [16]: 8.49 µM (active)
- Potency [17]: 5.62 µM (active)

SMILES: O=C(O)CCC(=O)Nc1ccc(S(=O)(=O)Nc2nccs2)cc1
- activity, negative = inhibition [1, 20]: 14.2%
- activity, negative = inhibition [1, 21]: 11.7%
- Potency [2]: inactive
- Potency [3]: inactive
- Potency [4]: inactive
- Potency [5]: inactive
- Potency [6]: inactive
- Potency [7]: inactive
- Potency [8]: inactive
- Potency [9]: inactive
- Potency [10]: inactive
- Potency [11]: inactive
- Potency [12]: inactive
- Potency [13]: inactive
- Potency [14]: inactive
- Potency [15]: inactive
- Potency [16]: inactive
- Potency [17]: inactive

SMILES: COc1cc(C(=O)NCc2ccc(OCCN(C)C)cc2)cc(OC)c1OC
- activity, negative = inhibition [1, 20]: -2.54%
- activity, negative = inhibition [1, 21]: -4.52%
- Potency [2]: inactive
- Potency [3]: inactive
- Potency [4]: inactive
- Potency [5]: inactive
- Potency [6]: inactive
- Potency [7]: inactive
- Potency [8]: inactive
- Potency [9]: inactive
- Potency [10]: inactive
- Potency [11]: inactive
- Potency [12]: inactive
- Potency [13]: inactive
- Potency [14]: inactive
- Potency [15]: inactive
- Potency [16]: inactive
- Potency [17]: inactive
